From PMC4336329 (PLoS ONE, 2015) come the findings set out here.

The whole screen tested about 310,000 compounds, of which about 2,200 (0.71%) showed an effect of 50% or more. The effect is printed as a negative number. This is one part of a sample in which strong results are shown more often than they occur.

For this test, the target named is human ether-à-go-go-related gene (hERG) potassium channel (human, UniProt Q12809). Nature of the test: primary screen, population patch clamp on CHO cells stably expressing hERG; higher = less effect of the substance.
Sequence of human ether-à-go-go-related gene (hERG) potassium channel (Q12809 whole entry, looked up): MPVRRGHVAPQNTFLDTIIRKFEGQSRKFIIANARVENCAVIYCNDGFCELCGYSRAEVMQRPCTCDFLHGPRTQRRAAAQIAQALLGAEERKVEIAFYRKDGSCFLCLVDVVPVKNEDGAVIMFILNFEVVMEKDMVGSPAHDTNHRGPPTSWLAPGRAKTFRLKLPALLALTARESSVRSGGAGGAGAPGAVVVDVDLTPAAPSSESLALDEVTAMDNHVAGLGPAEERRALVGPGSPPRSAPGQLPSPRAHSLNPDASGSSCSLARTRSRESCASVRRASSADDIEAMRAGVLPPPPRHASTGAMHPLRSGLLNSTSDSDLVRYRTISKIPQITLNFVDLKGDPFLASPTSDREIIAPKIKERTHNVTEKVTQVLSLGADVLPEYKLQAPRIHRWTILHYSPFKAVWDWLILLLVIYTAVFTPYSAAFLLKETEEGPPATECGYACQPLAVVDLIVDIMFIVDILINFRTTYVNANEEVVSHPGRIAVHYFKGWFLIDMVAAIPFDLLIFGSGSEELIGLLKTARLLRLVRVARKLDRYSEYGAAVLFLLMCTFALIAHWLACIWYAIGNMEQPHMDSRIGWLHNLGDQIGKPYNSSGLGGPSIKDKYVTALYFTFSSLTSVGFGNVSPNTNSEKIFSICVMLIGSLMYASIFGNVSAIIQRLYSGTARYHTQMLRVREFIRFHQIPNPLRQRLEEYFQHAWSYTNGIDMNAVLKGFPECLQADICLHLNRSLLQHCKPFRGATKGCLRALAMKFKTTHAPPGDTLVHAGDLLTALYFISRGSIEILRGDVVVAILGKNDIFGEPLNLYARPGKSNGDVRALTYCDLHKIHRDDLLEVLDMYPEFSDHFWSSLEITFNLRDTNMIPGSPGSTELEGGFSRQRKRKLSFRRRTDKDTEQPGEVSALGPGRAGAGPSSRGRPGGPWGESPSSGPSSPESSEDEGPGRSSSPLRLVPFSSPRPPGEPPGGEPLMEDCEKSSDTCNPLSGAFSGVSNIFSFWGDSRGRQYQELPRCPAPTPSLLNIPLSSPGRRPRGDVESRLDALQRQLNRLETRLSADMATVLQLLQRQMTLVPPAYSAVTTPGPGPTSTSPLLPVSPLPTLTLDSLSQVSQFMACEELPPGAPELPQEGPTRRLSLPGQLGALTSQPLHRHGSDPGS
As for `O=C(Cc1ccccc1)N1CCC2(CC1)NCCc1[nH]cnc12`, the “hERG current change (%, negative = inhibition) at 1uM” value stood at 20.4%.
Regarding `O=C(O)C(=O)O.O=[N+]([O-])c1cccc(OCCN2CCC(Cc3ccccc3)CC2)c1`, the “hERG current change (%, negative = inhibition) at 1uM” value is listed as -23.6%.
As to `CC12CCC(=O)N1C(C(=O)Nc1cc(C(F)(F)F)ccc1N1CCOCC1)CS2` (stereo not drawn), the “hERG current change (%, negative = inhibition) at 1uM” value amounted to 10.5%.
For the compound `CCN(CC1CCCN(CCc2cccc(F)c2)C1)C(=O)c1cc(C)oc1C` (stereo not drawn), the “hERG current change (%, negative = inhibition) at 1uM” value is on record as -2.34%.
Regarding `C=CCNC(=O)C1CCN(c2ccc(S(=O)(=O)N3CCOCC3)cc2[N+](=O)[O-])CC1`, the “hERG current change (%, negative = inhibition) at 1uM” value was -2.79%.
Turning to `N=c1c2c(-c3ccccc3)c(-c3ccccc3)oc2ncn1Cc1ccco1`, the “hERG current change (%, negative = inhibition) at 1uM” value came out at 9.94%.
`CCOC(=O)C1(Cc2ccc(Cl)cc2)CCN(CCCn2cccn2)CC1`: the “hERG current change (%, negative = inhibition) at 1uM” value is recorded as -77%.
Regarding `Cc1ccc(C(=O)Nc2ccccc2SCC2CSc3nc4ccccc4c(=O)n32)cc1` (stereo not drawn), the “hERG current change (%, negative = inhibition) at 1uM” value is given as -39%.
`COCc1ccc(C(=O)N(C)CC2CCCN(CCc3ccc(Cl)cc3)C2)o1` (stereo not drawn): the “hERG current change (%, negative = inhibition) at 1uM” value is recorded as -65.1%.
To `COc1ccc(CN2CCCC(C(=O)c3ccc(Cl)cc3)C2)cc1Cn1cccn1` (stereo not drawn) belongs -78.4%; to `Cc1ccc2[nH]c3c(=O)n(CCCN4CCN(C)CC4)cnc3c2c1`, -12.6%.
With `CC(C)Cn1c(-c2ccc(F)cc2)n[nH]c1=S`, the “hERG current change (%, negative = inhibition) at 1uM” value is on record as 11.6%.
Consider `Brc1ccc(CN2CCN(Cc3c[nH]c4ccccc34)CC2)cc1.O=C(O)C(=O)O`, for which the “hERG current change (%, negative = inhibition) at 1uM” value is -22%.
Regarding `CCc1noc(C)c1C(=O)Nc1sc(C(=O)N(C)C)c(C)c1C(=O)OC`, the “hERG current change (%, negative = inhibition) at 1uM” value amounted to -6.16%.
On to `CCOC(=O)N1CCN(C(=O)C2CCCN(c3nc4ccc(OCC)cc4s3)C2)CC1` (stereo not drawn), for which the “hERG current change (%, negative = inhibition) at 1uM” value was -3.97%.
For the compound `Nc1[nH]c(=O)nc(Nc2ccccc2)c1N=O`, the “hERG current change (%, negative = inhibition) at 1uM” value turned out to be 8.79%.
For `CN1CC(C(=O)c2ccc(Cl)cc2)C(c2ccccc2)C1` (stereo not drawn), the “hERG current change (%, negative = inhibition) at 1uM” value was 6.78%.
With `COc1ccc(/C=C/CN2CCC(CO)(Cc3ccccc3Cl)CC2)cc1`, the “hERG current change (%, negative = inhibition) at 1uM” value is reported as -61.9%.
To `COc1ccc(C(=O)CCC(=O)N2CCN(c3ccc([N+](=O)[O-])cc3)CC2)cc1` belongs -28.4%.
As for `Cc1ccc(S(=O)(=O)N2CCN=C2SCc2ccc(Cl)c(Cl)c2)cc1`, the “hERG current change (%, negative = inhibition) at 1uM” value was 10.2%.
Regarding `Cl.c1ccc2c(NCC3CCCO3)nc(N3CCCCC3)nc2c1` (stereo not drawn), the “hERG current change (%, negative = inhibition) at 1uM” value is -49.3%.
In the case of `CCN(CC)CCNC(=O)c1ccc(Cl)c(S(=O)(=O)N2CCCCCC2)c1.Cl`, the “hERG current change (%, negative = inhibition) at 1uM” value was -52.2%.
To `COc1ccc(S(=O)(=O)N2N=C(c3cccc(NS(C)(=O)=O)c3)CC2c2ccco2)cc1` (stereo not drawn) belongs 16.4%.
As to `Cn1ncc(Br)c1C(=O)Nc1ccc(Br)cn1`, the “hERG current change (%, negative = inhibition) at 1uM” value amounted to 16.3%.
The same measure for `COC(=O)c1cc2c(ccn2-c2ccc(F)cc2)n1Cc1ccc(OC)cc1`: 0.901%; for `O=C(CSc1nnc(-c2ccncc2)o1)Nc1nncs1`: 15.3%.
The same measure for `Cc1cnc(CN(C)C(=O)CC2C(=O)NCCN2Cc2cccc(F)c2F)[nH]1` (stereo not drawn): 11.2%.
The same measure for `O=C(c1ccc2c(=O)n(Cc3ccc(Cl)cc3)c(=S)[nH]c2c1)N1CCCC1`: 17%; for `CCN(CC)c1ccc(/C=N/NC(=S)NC)c(O)c1`: 4.81%; for `CC(C(=O)N1CCc2ccccc21)N1CCN(Cc2ccccc2)CC1` (stereo not drawn): 4.18%.
Consider `c1ccc(-c2nnc3sc(-c4csc5c4CCCC5)nn23)cc1`, for which the “hERG current change (%, negative = inhibition) at 1uM” value worked out at 4.3%.
As for `CCCCNC(C(=O)Nc1ccc([N+](=O)[O-])cc1Br)c1ccccc1` (stereo not drawn), the “hERG current change (%, negative = inhibition) at 1uM” value turned out to be 10.5%.
With `COc1ccc(C(=O)N2CCC(C(=O)Nc3ccc4c(c3)OCO4)CC2)cc1`, the “hERG current change (%, negative = inhibition) at 1uM” value is on record as -59%.
On to `Cc1cc(N2CCN(C(=O)c3ccco3)CC2)nc(-c2ccccc2)n1`, for which the “hERG current change (%, negative = inhibition) at 1uM” value is listed as -22.6%.
As to `CCCCCCCCCCOC(=O)Cn1c(COc2ccc(OC)cc2)[n+](C)c2ccccc21.[Cl-]`, the “hERG current change (%, negative = inhibition) at 1uM” value is recorded as -70.9%.
As to `N#Cc1cc2[nH]c3ccccc3c2[n+](-c2ccc([N+](=O)[O-])cc2)c1N.[Cl-]`, the “hERG current change (%, negative = inhibition) at 1uM” value is -28.7%.
Consider `Cc1csc(NC(=O)CSc2nnc(CCNC(=O)c3ccc(Cl)c(Cl)c3)n2C)n1`, for which the “hERG current change (%, negative = inhibition) at 1uM” value worked out at 2.76%.
Consider `Cc1cccc(OCC(=O)Nc2ccc(C(=O)NCC(C)C)cc2)c1`, for which the “hERG current change (%, negative = inhibition) at 1uM” value worked out at 4.42%.
Consider `CCCCN(CCCC)CCNC(=O)CN1C(=O)CSc2ccc(S(=O)(=O)N3CCOCC3)cc21`, for which the “hERG current change (%, negative = inhibition) at 1uM” value is on record as -3.76%.
In the case of `Cc1cc(=O)[nH]c(N/N=C/c2cccc([N+](=O)[O-])c2)n1`, the “hERG current change (%, negative = inhibition) at 1uM” value is recorded as 9.49%.
To `COc1ccc(C(=O)C2CCCN(Cc3cn(C)nc3-c3ccccc3)C2)cc1F` (stereo not drawn) belongs -19.1%; to `COc1ccc(-c2cc3ccccc3n2CC(O)CN2CCCCC2)cc1.O=C(O)C(=O)O` (stereo not drawn), -74.6%.
